# Measurements published in PubChem BioAssay (Tox21).
# Records with an inconclusive call do not appear. Entries that show only a call come without a potency. The source made the active and inactive calls. Unless noted, calls follow the shape of the dose curve; as a rule, active = well fitted curve in the direction sought with a large enough effect in the repeat runs; inconclusive = weak or mixed curves; inactive = no such curve, though single readings can be large; an effect the other way counts as inactive or inconclusive.
# Experiments:
# [1] = qHTS assay to identify small molecule antagonists of the glucocorticoid receptor (GR) signaling pathway - cell viability counter screen (AID 720693); also: nearly all actives have a fitted effect of over 55% in size
# [2] = qHTS assay for identifying genotoxic compounds that show differential cytotoxicity against isogenic chicken DT40 cell lines with known DNA damage response pathways - wild type cell line (AID 743012); also: nearly all actives have a fitted effect of over 60% in size
# How it was run: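 CellTiter-Glo luminescence readout of viability in wild type DT40 cells after 40 h compound exposure at 37 C/5% CO2; 300 cells/well; reagent incubated 30 min at room temperature before reading.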
# [3] = qHTS assay for identifying genotoxic compounds that show differential cytotoxicity against isogenic chicken DT40 cell lines with known DNA damage response pathways - Rev3 mutant cell line (AID 743014); also: nearly all actives have a fitted effect of over 55% in size
# [4] = qHTS assay to identify small molecule antagonists of the androgen receptor (AR) signaling pathway - cell viability counter screen (AID 743033; also: nearly all actives have a fitted effect of over 45% in size)
# [5] = qHTS assay to identify small molecule antagonists of the androgen receptor (AR) signaling pathway using the MDA cell line - cell viability counter screen (AID 743041; also: nearly all actives have a fitted effect of over 45% in size)
# How it was run: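 Cytotoxicity counter screen: MDA-kb2 AR-luc cells, compound + R1881, 16 h, 37C, 0% CO2; CellTiter-Fluor added at 15.5 h, fluorescence read after 30 min.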
# [6] = qHTS assay to identify small molecule antagonists of the thyroid receptor (TR) signaling pathway - cell viability counter screen (AID 743064); also: nearly all actives have a fitted effect of over 50% in size
# How it was run: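 Compounds were tested on GH3.TRE-Luc cells in the presence of T3 at 1 nM final. Following 23.5 h at 37 °C, cell viability was quantified by CellTiter-Fluor.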
# [7] = test system: thyroid hormone receptor (rat, GH3 cells); assay: qHTS assay to identify small molecule agonists of the thyroid receptor (TR) signaling pathway (AID 743066; calls by dose curve)
# [8] = molecular target: Estrogen receptor (Homo sapiens) (UniProt P03372); assay: qHTS assay to identify small molecule antagonists of the estrogen receptor alpha (ER-alpha) signaling pathway (AID 743069; active = well fitted curve in the direction sought with a large enough effect in the signal ratio in the repeat runs, not every such curve was filed as active; the % refers to the signal ratio)
# How it was run: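 Beta-lactamase FRET fluorescence is read after 2 hr at room temperature with LiveBLAzer B/G substrate. Before that, ER-alpha-bla HEK293 cells sit 4 hr after plating, then receive compound plus 17beta-estradiol and incubate 18 hr at 37C.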
# [9] = qHTS assay to identify small molecule antagonists of the estrogen receptor alpha (ER-alpha) signaling pathway - cell viability counter screen (AID 743074; calls by dose curve;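 also: HEK293 cells carrying ER-alpha-UAS-bla reporter stimulated with 17beta-estradiol; nearly all actives have a fitted effect of over 45% in size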; also: potency is read from the fitted curve at half-maximal effect)
# [10] = molecular target: Estrogen receptor (Homo sapiens) (UniProt P03372); assay: qHTS assay to identify small molecule agonists of the estrogen receptor alpha (ER-alpha) signaling pathway (AID 743075; calls by dose curve;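 also: HEK293 GripTite cells with ER-alpha and UAS-driven beta-lactamase reporter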)
# [11] = molecular target: Estrogen receptor (Homo sapiens) (UniProt P03372); assay: qHTS assay to identify small molecule agonists of the estrogen receptor alpha (ER-alpha) signaling pathway using the BG1 cell line (AID 743079); also: nearly all actives have a fitted effect of over 20% in size
# [12] = qHTS assay to identify small molecule antagonists of the estrogen receptor alpha (ER-alpha) signaling pathway using the BG1 cell line (AID 743080; calls by dose curve;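 also: BG1 cells stimulated with 17beta-estradiol alongside compound; series mostly up to about 70 µM; nearly all actives have a fitted effect of over 25% in size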)
# How it was run: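 Seeding, 24 h rest, compound transfer from DMSO, 17beta-estradiol addition, 21.5 h incubation, CellTiter-Fluor (30 min, 37 C), then ONE-Glo (30 min, room temperature): this sequence was run on BG1-Luc-4E2 reporter cells.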
# [13] = qHTS assay to identify small molecule antagonists of the estrogen receptor alpha (ER-alpha) signaling pathway using the BG1 cell line - cell viability counter screen (AID 743081);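 also: compound given together with 17beta-estradiol as the ER stimulus; series mostly up to about 70 µM; nearly all actives have a fitted effect of over 45% in size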
# Aromatase (Homo sapiens) = Aromatase (Homo sapiens) (UniProt P11511); assay: qHTS assay to identify aromatase inhibitors (AID 743083); also: series mostly up to about 70 µM; nearly all actives have a fitted effect of over 55% in size
# [14] = qHTS assay to identify aromatase inhibitors - cell viability counter screen (AID 743084);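 also: cells stimulated with testosterone during compound exposure; nearly all actives have a fitted effect of over 55% in size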
# [15] = qHTS assay for identifying genotoxic compounds that show differential cytotoxicity against isogenic chicken DT40 cell lines with known DNA damage response pathways - Rad54/Ku70 mutant cell line (AID 743015); also: nearly all actives have a fitted effect of over 60% in size
# [16] = qHTS assay to identify small molecule antagonists of the thyroid receptor (TR) signaling pathway (AID 743065)
# How it was run: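 GH3.TRE-Luc rat pituitary cells (two TREs driving luciferase) were dosed with compound, then stimulated with 1 nM T3 (final) for 23.5 h at 37 C. ONE-Glo luminescence was the read-out, with CellTiter-Fluor fluorescence as the cytotoxicity counter-screen.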
# [17] = molecular target: Androgen receptor (Homo sapiens) (UniProt P10275); assay: qHTS assay to identify small molecule antagonists of the androgen receptor (AR) signaling pathway (AID 743035; active = well fitted inhibition curve with a large enough effect in the signal ratio in the repeat runs, not every such curve was filed as active; the % refers to the signal ratio)
# How it was run: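 AR-bla HEK293 reporter cells; 4 h settle at 37C/5% CO2; compound + R1881 agonist, 16 h at 37C; LiveBLAzer B/G FRET substrate 2 h RT; fluorescence intensity read. qHTS format.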
# [18] = molecular target: Androgen receptor (Homo sapiens) (UniProt P10275); assay: qHTS assay to identify small molecule agonists of the androgen receptor (AR) signaling pathway (AID 743036; active = well fitted activation curve with a large enough effect in the signal ratio in the repeat runs, with a control signal flat, not every such curve was filed as active; the % refers to the signal ratio)
# How it was run: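 Beta-lactamase under UAS control, stably integrated in HEK293 GripTite cells, reports receptor activation. After 16 h compound treatment, cells received FRET substrate for 2 h at room temperature before fluorescence reading.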
# [19] = molecular target: Androgen receptor (Homo sapiens) (UniProt P10275); assay: qHTS assay to identify small molecule antagonists of the androgen receptor (AR) signaling pathway using the MDA cell line (AID 743042; also: nearly all actives have a fitted effect of over 55% in size)
# How it was run: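 MDA-kb2 breast carcinoma cells carrying MMTV-luciferase (AR/GR responsive) were co-treated with compounds and the agonist R1881 for 16 h at 37C. Inhibition read as ONE-Glo luminescence; CellTiter-Fluor fluorescence measured in parallel for cytotoxicity.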
# Sequence of Androgen receptor (Homo sapiens) (P10275 whole entry, looked up): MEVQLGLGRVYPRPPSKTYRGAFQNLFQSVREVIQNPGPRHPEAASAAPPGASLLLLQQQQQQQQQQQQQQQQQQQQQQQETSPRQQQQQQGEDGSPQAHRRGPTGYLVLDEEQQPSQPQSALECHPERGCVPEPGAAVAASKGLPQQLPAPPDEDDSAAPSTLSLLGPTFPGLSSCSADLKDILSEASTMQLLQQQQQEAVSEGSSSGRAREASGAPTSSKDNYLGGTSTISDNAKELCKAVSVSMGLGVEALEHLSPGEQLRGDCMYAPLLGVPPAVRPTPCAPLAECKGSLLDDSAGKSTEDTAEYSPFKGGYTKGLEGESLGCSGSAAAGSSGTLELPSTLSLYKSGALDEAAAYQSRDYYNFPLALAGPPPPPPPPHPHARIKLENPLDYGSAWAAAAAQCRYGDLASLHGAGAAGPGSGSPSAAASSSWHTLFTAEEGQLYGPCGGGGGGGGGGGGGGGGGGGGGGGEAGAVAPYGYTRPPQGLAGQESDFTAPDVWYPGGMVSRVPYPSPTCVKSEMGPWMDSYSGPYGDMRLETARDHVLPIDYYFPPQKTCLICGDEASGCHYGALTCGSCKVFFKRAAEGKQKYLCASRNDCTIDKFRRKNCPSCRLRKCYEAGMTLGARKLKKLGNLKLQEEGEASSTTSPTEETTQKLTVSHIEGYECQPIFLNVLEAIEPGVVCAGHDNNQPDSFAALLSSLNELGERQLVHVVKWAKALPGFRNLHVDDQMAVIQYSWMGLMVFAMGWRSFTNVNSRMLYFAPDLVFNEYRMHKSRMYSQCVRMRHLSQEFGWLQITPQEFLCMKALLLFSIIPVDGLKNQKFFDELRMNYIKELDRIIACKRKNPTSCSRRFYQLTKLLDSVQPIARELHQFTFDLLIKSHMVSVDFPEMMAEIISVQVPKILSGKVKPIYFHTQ
# Sequence of Aromatase (Homo sapiens) (P11511 whole entry, looked up): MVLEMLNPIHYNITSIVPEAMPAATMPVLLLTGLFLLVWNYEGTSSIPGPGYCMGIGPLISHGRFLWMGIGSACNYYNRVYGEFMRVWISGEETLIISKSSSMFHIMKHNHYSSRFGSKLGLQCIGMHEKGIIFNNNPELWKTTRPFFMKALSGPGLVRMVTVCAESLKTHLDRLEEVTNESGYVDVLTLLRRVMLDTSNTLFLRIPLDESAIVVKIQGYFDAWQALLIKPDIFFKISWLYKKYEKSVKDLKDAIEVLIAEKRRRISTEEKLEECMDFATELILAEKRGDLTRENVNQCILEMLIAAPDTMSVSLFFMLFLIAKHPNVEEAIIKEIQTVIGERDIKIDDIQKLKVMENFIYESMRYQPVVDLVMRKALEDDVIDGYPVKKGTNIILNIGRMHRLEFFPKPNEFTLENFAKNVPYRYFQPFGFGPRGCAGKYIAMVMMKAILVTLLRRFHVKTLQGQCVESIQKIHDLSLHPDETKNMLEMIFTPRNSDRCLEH
# Sequence of Estrogen receptor (Homo sapiens) (P03372 whole entry, looked up): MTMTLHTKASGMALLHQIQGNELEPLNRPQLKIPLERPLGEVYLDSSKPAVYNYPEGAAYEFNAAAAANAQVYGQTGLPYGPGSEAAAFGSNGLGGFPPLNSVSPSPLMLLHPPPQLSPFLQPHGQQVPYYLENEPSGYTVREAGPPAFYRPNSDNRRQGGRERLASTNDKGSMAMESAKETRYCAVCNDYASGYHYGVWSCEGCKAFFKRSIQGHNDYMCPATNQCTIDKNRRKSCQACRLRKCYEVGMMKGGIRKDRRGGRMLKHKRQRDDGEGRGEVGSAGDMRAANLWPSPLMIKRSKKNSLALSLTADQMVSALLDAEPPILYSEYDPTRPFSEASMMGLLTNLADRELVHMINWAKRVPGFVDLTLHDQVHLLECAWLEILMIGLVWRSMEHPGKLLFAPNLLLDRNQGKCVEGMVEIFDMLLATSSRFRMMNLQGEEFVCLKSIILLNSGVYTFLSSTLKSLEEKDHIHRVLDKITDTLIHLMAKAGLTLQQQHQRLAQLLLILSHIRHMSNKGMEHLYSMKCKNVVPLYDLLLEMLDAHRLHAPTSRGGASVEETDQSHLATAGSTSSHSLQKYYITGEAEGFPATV
Compound,Potency [1],Potency [2],Potency [3],outcome [4],outcome [5],Potency [6],Potency [7],Potency [8],Potency [9],Potency [10],Potency [11],outcome [12],outcome [13],outcome (Aromatase (Homo sapiens)),Potency [14],Potency [15],Potency [16],Potency [17],outcome [18],outcome [19]
CN=C(NC#N)NCCSCc1csc(N=C(N)N)n1,inactive,inactive,inactive,inactive,inactive,inactive,inactive,inactive,inactive,inactive,inactive,inactive,inactive,inactive,inactive,–,–,–,–,–
CCCCCCCC[Si](OCC)(OCC)OCC,inactive,inactive,inactive,inactive,–,–,inactive,–,54.9 µM (active),–,–,–,inactive,inactive,inactive,inactive,inactive,–,–,–
CC(=O)/C=C/c1ccco1,inactive,inactive,inactive,inactive,–,inactive,inactive,inactive,inactive,inactive,inactive,inactive,inactive,inactive,inactive,–,–,–,–,–
Nc1ccnc(=O)[nH]1,inactive,inactive,inactive,inactive,inactive,inactive,inactive,inactive,inactive,inactive,inactive,inactive,inactive,inactive,inactive,–,inactive,inactive,inactive,inactive
O=C1CC[C@H](C(=O)N2CCCCC2)N1,inactive,inactive,inactive,inactive,inactive,–,–,–,–,inactive,inactive,–,–,inactive,inactive,inactive,–,–,–,–
